These entries were drawn from the full list.
aSyn UTR act: Activators via SNCA 5'UTR binding, MLPCN | AID 1814 | alpha-synuclein 5'UTR reporter, activators screen | hit rate 7.1% among 300,000 | activity score, % (tested at 7.5 µM), hits read low; in the data active = activity score below about -60%
An asterisk follows results filed as active.

SMILES | aSyn UTR act
O=C(NCCc1ccccc1)c1ccccc1NC(=O)C1CC=CCC1C(=O)O (stereo not given) | -133.3*
Cc1ccc(N2CN=C3SCC(=O)N3C2)cc1C | -120.9*
C=CCOc1c(Br)cc(/C=N/Nc2ccc(C(=O)O)cc2)cc1OCC | -123.1*
CCOC(=O)/C(C#N)=C\C=C1C=CN(C)C=C1 | -149.7*
CN(C)c1nc(-c2ccccn2)nnc1-c1ccccc1 | 79.3
N/C(=N\OC(=O)c1ccc(Cl)cc1[N+](=O)[O-])c1cccnc1 | -103.6*
O=[N+]([O-])c1ccc(CSc2nc3ccccc3o2)cc1 | -133.2*
CCOC(=O)C1(Cc2ccccc2Cl)CCN(C(=O)CCn2ccnc2C)CC1 | -80.6*
Oc1cccc2ccc(Nc3ccccn3)nc12 | 98.4
Cc1ccc(/C=C2\SC(N3CCCCC3)=NC2=O)cc1 | -175.6*
CCOc1cc(/C=C2\CN(CC)C/C(=C\c3ccc(O)c(OCC)c3)C2=O)ccc1O | 102.4
O=C(CN1CC(=O)Oc2ccccc21)NCc1ccco1 | -97.2*
CCc1ccc(C(=O)CCC2CCCCC2=O)cc1 (stereo not given) | -130.0*
O=C(/C=C\c1ccccc1)Nc1ccc(NC(=O)c2ccco2)cc1 | -66.8*
Clc1ccccc1-c1csc(Nc2cccnc2)n1 | -71.5*
CN1CCN(S(=O)(=O)c2cccc(C(=O)Nc3sc4c(c3-c3nc5ccccc5[nH]3)CCCC4)c2)CC1 | -108.5*
O=C(Nc1cc(Br)ccc1O)c1cc(-c2cccs2)on1 | -146.8*
Cc1ccc(CNc2ccc(N3CCOCC3)cc2)s1 | -86.2*
O=C(CNC(=O)c1ccccc1Cl)c1ccccc1 | -113.0*
N#C/C(=C\c1ccc([N+](=O)[O-])cc1)C(=O)Nc1ccccc1O | -111.9*
COc1ccc(/C=C/c2cc(C(F)(F)F)on2)cc1 | -157.2*
Cc1sc2ncnc(N=Nc3c(O)[nH]c4ccccc34)c2c1C | -140.9*
Cc1ccc(NC(=O)c2cncc(Br)c2)c(O)c1 | -196.2*
Cc1ccc(O)c(CNc2cnc3ccccc3c2)c1 | -99.7*
Cc1conc1NC(c1cccs1)c1ccc2cccnc2c1O (stereo not given) | 66.3
SMILES | aSyn UTR act
COc1ccc2nc(NC(=O)c3cccnc3SC)sc2c1 | -129.8*
COc1ccc(-c2cc(=Nc3c(C)n(C)n(-c4ccccc4)c3=O)c3ccccc3o2)cc1 | -269.6*
CC(C)(C)n1cnc2cc(NC(=O)c3cccs3)ccc21 | -133.6*
CC(C)C(=O)Nc1nc2cc3c(cc2s1)OCO3 | -178.5*
COC(=O)c1c(NC(=O)c2cccs2)sc2c1CCC(C)C2 (stereo not given) | -112.9*
O=C(/C=C/c1ccccc1)NCCOc1ccccc1 | -64.1*
CCOC(=O)Cc1cc(-c2ccc(F)cc2)nc2ccc3ccccc3c12 | -63.2*
CCn1cnc2cc(NCc3ccc(C)cc3)ccc21 | -127.9*
COc1ccc2c(c1)c(/C=N/Nc1nc3ccccc3[nH]1)c(C)n2C | -115.2*
C/C(=N\NC(=O)c1ccn[nH]1)c1cn(C)nc1C | -97.9*
COc1ccccc1C(=O)N1CCN(c2cccc(Cl)c2)CC1 | 64.4
CCCCCOC(=O)c1[nH]c2c(c1C)C(=O)C(C(=O)OC)C(C)C2 (stereo not given) | -73.2*
COc1ccccc1OCCCOc1ccc([N+](=O)[O-])cc1Cl | -119.1*
CCOC(=O)c1cn(-c2c(Cl)cccc2Cl)c2cc(Cl)c([N+](=O)[O-])cc2c1=O | -89.6*
Cc1nn(-c2ccccc2)c2sc(C(=O)NC3CC3)cc12 | -99.5*
COC(=O)C1(C)CCC(C(=O)Nc2ccccc2)C1(C)C (stereo not given) | 62.0
C/C(N)=C(/C#N)C(=O)CSc1nn(-c2ccc(Cl)cc2)c(=S)s1 | -73.8*
Cc1c(NC(=O)c2ccc(Br)o2)cccc1C(=O)O | -85.8*
Cc1ccc(NC(=O)c2ccc3ncsc3c2)cc1S(=O)(=O)N(C)C | -148.4*
Nc1c(C(=O)N/N=C/c2cccnc2)cnn1-c1ccccc1 | -67.4*
CC(C)c1ccc(/C=C2\SC(=O)N(CC(=O)NCCCn3ccnc3)C2=O)cc1 | -109.9*
COc1ccc(-c2cc3c(=O)n(CC(=O)NCCCN4CCC(Cc5ccccc5)CC4)ncn3n2)cc1 | 96.4
O=C(CSc1nnc2ccccn12)N1CCc2ccccc21 | -97.7*
Clc1ccc(-c2nnn(Cc3nc4ccccc4s3)n2)cc1 | -138.5*
BrCCOCCOc1ccc2ccccc2c1 | -129.5*
SMILES | aSyn UTR act
CCN1C(=O)/C(=C/N2CCc3ccccc3C2)SC1=S | -107.8*
c1ccc(-c2cc(-c3ccccc3)on2)cc1 | -152.5*
CCN(CC)S(=O)(=O)c1ccc(/C=C/C(=O)Nc2cccc(F)c2)cc1 | -83.0*
O=C(NC1CC(=O)c2sccc21)c1ccc(Cl)cc1Cl (stereo not given) | -86.6*
Oc1ccc(NC(=S)N=Nc2c(O)[nH]c3ccccc23)cc1 | -130.7*
CCOc1ccc(OCc2cccc(C(=O)O)c2)cc1 | 83.6
Cc1ccc(-n2nc(C)c3c2OC(N)=C(C#N)C3c2cccs2)cc1 (stereo not given) | -90.6*
O=C(N/N=C/C(Cl)=C/c1ccccc1)c1cnccn1 | -102.3*
Cc1ccc(-c2c(C)sc(=NC(=O)c3ccco3)n2C)cc1 | -122.8*
O=C(O)Cn1cc(/C=c2/sc3nc4ccccc4n3c2=O)c2ccccc21 | -162.3*
O=C(COc1ccccc1)Nc1ccc(NC(=O)c2ccco2)cc1 | -65.3*
Cn1c(NC(=O)/C=C/c2c(F)cccc2Cl)cc(=O)n(C)c1=O | -172.3*
COc1ccc(C(=O)Nc2ccc3nc(C)c(C)nc3c2)cc1 | -86.9*
Cc1cc(NC(=O)CSc2nc3ccsc3c(=O)n2Cc2ccccn2)n[nH]1 | -78.7*
O=[N+]([O-])c1ccc(O)c(NC(=S)Nc2ccccc2)c1 | -156.6*
Cc1cc(C)c(C#N)c(SCC(=O)Nc2ccc3c(c2)OCO3)n1 | -145.3*
O=C1/C(=N\S(=O)(=O)c2cccs2)C([n+]2cccc(Cc3ccccc3)c2)=C([O-])c2ccccc21 | 84.7
Cn1cccc1C(=O)C(=O)Nc1ccc(Cl)cc1 | -119.4*
O=C(CCl)Nc1cccc(-c2cnc3ccccc3n2)c1 | -622.3*
CN1CCN(C2Cc3cc(Cl)ccc3Sc3cc(F)ccc32)CC1 (stereo not given) | 100.8
CCCCCCCn1ccc(=N)cc1 | 56.3
O=C1OC(c2ccccc2)=C/C1=C/N1CCCCC1 | -184.5*
COc1ccc(NC(=O)c2cc(C(C)C)on2)c(OC)c1 | -244.5*
Cc1cc2sc3ccc(C#CC4(O)CCCCC4)cc3c(=O)c2cc1C | 102.2
Cc1nc(C#N)c(N/N=C/c2cccc(Cl)c2)o1 | -126.4*
SMILES | aSyn UTR act
CCCCOc1ccc(-c2cn3ccccc3n2)cc1[N+](=O)[O-] | -129.1*
Cc1ccc(OCC(=O)O/N=C(\N)c2ccncc2)c(C)c1 | -182.1*
O=C(N=C1c2ccccc2CN1c1ccccc1)c1cccc([N+](=O)[O-])c1 | -123.4*
CCOC(=O)c1cnc2c(ccc3ccccc32)c1N | -125.5*
CCOC(=O)c1c(C)[nH]c(C2=NNC(=Nc3ccccc3OC)SC2)c1C | -89.6*
Cc1ccc2nc(-c3ccc(NS(=O)(=O)c4ccccc4)cc3)sc2c1 | -85.5*
c1ccc(CNc2ncnc3c2ncn3C2CCCCO2)cc1 (stereo not given) | -104.1*
Cc1oc(-c2ccc3ccccc3c2)nc1CN(C)C(C)c1ccncn1 (stereo not given) | -80.4*
COc1ccc(C2=NN(CN3C(=O)C(=O)c4ccccc43)C(c3cccc([N+](=O)[O-])c3)C2)cc1 (stereo not given) | -70.3*
Cc1cccc(NC(=O)c2cnc3scc(C)n3c2=O)c1 | -181.0*
CCN(CC(=O)NCc1ccc(F)cc1)C(=O)c1ccc(COc2ccccc2)cc1 | -67.4*
Cc1csc(SCC(=O)Nc2nc(-c3ccccc3)cs2)n1 | -80.3*
COc1ccc(C(=O)NNC(=O)c2ccccn2)cc1 | 79.0
O=C(c1ccccc1)c1coc2c1C(=O)c1ccccc1C2=O | -80.5*
